The text below walks through data of the supplement of paper PMC11482750.

± gives the standard deviation of the averaged measurements.

Compound in this assay: CCOC(C)=O [ethyl acetate]
In words: control-subtracted net OSN firing rate; higher = stronger neuronal activation. Conditions: odorant dilution (vol/vol): 1/100. The procedure: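 Single sensillum recordings from olfactory sensory neurons. The neurons sit in the maxillary palp or antennal sensilla of D. melanogaster (wild type, mutants, or at1 empty-neuron lines expressing Or42a homologs or the A181D S307P mutant) and of four Scaptomyza species. Each odorant was given as a 1 s pulse from 20 µl loaded on filter paper at 1:100 vol/vol, diluted in mineral oil (γ-hexalactone in DMSO). Spikes were counted in a 0.5 s window starting 0.2 s after onset, background was subtracted, the count was doubled, and the mean solvent-control response was subtracted.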
Take S. pallida pb2a-like: the “control-subtracted net OSN firing rate” value stood at 7.33 ± 11 spikes/s. Then Canton-S (D. melanogaster) pb1b, with -7.33 ± 9.6 spikes/s; and S. hsui pb2a-like, with 8 ± 5.1 spikes/s.

Turning to S. flava pb2b-like, the “control-subtracted net OSN firing rate” value was found to be 0.333 ± 7.3 spikes/s.

As for S. flava pb3a-like, the “control-subtracted net OSN firing rate” value turned out to be 6.67 ± 11 spikes/s. For Canton-S (D. melanogaster) pb3b, the “control-subtracted net OSN firing rate” value is 0.333 ± 9.4 spikes/s. Next, S. pallida pb2b-like: 9.33 ± 10 spikes/s; Canton-S (D. melanogaster) pb1a: 89.1 ± 27 spikes/s; S. pallida pb1b-like: -12.7 ± 9.3 spikes/s.

For the target S. pallida pb3a-like, the “control-subtracted net OSN firing rate” value worked out at 8.67 ± 14 spikes/s. Turning to Canton-S (D. melanogaster) pb2a, the “control-subtracted net OSN firing rate” value came out at 4.57 ± 6.5 spikes/s. Then S. hsui pb3b-like, with -2.33 ± 2.3 spikes/s. Then S. hsui pb2b-like, with 53 ± 37 spikes/s; and S. hsui pb1a-like, with 98.3 ± 21 spikes/s. Next, S. flava pb3b-like: 0.333 ± 9.7 spikes/s. In the case of S. hsui pb1b-like, the “control-subtracted net OSN firing rate” value was -16.7 ± 9.4 spikes/s. Next, S. flava pb2a-like: -1.67 ± 5.7 spikes/s. Then Canton-S (D. melanogaster) pb2b, with 4 ± 6.4 spikes/s. Then S. hsui pb3a-like, with -4.33 ± 11 spikes/s. Canton-S (D. melanogaster) pb3a: the “control-subtracted net OSN firing rate” value was determined as 1.33 ± 8.4 spikes/s. Regarding S. flava pb1b-like, the “control-subtracted net OSN firing rate” value was -6.33 ± 12 spikes/s. Next, S. pallida pb1a-like: 80.3 ± 20 spikes/s. Consider S. flava pb1a-like, for which the “control-subtracted net OSN firing rate” value stood at 61.7 ± 23 spikes/s.

As for S. pallida pb3b-like, the “control-subtracted net OSN firing rate” value is 28.7 ± 25 spikes/s.
